In PubChem BioAssay (Tox21):
Records with an inconclusive call do not appear. A call without a number means that no potency is given here. Values without a mark were called inactive. The source made the active and inactive calls. Unless noted, calls come from the whole dose curve; as a rule, active = well fitted curve in the direction sought with a large enough effect in the repeat runs; inconclusive = weak or mixed curves; inactive = no such curve, though single readings can be large; an effect the other way counts as inactive or inconclusive.

Legend:
[1] = biological target: Aryl hydrocarbon receptor (Homo sapiens) (UniProt P35869); test: qHTS assay to identify small molecule that activate the aryl hydrocarbon receptor (AhR) signaling pathway (AID 743085); note: nearly all actives have a fitted effect of over 15% in size; note: potency is the fitted concentration of half-maximal effect;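 for activation: HG2L7.5c1 human HepG2 liver cells with stably integrated DRE-driven firefly reporter; series mostly up to about 70 µM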
Sequence of Aryl hydrocarbon receptor (Homo sapiens) (P35869 whole entry, looked up): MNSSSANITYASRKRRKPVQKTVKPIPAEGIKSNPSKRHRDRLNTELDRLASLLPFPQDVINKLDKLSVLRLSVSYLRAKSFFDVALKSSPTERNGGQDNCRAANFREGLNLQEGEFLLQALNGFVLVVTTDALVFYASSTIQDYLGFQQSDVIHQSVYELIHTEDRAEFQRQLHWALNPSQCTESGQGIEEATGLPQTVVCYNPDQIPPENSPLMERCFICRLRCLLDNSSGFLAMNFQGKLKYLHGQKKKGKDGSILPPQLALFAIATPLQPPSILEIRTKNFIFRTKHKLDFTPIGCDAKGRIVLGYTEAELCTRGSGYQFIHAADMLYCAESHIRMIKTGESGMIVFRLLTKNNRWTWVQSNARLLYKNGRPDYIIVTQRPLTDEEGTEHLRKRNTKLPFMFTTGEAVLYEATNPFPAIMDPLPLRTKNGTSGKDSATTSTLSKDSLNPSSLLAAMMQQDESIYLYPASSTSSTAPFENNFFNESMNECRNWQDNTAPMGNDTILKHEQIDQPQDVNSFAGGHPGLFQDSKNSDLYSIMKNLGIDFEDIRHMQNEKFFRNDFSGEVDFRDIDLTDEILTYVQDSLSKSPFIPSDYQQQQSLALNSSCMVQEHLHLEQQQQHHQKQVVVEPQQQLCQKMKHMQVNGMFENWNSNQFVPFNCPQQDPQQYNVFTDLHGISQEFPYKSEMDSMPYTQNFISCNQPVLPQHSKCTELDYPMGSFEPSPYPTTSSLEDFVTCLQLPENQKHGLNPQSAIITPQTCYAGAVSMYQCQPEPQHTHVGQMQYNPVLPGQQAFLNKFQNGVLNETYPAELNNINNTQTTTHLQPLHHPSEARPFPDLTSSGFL
In short: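 Luminescence (ONE-Glo) from a dioxin-responsive-element luciferase reporter in HG2L7.5c1 HepG2 cells after 24 hr compound exposure at 37C; viability measured by CellTiter-Fluor fluorescence beforehand.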

[2] = qHTS assay to identify small molecule antagonists of the peroxisome proliferator-activated receptor gamma (PPARg) signaling pathway - cell viability counter screen (AID 743194); note: nearly all actives have a fitted effect of over 55% in size; note: potency is the fitted concentration of half-maximal effect
In short: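 Cytotoxicity counter screen in PPARg-bla HEK293H cells, same wells as reporter assay. Compounds plus 50 nM rosiglitazone (final) for 17 h at 37 C, then viability read by CellTiter-Glo luminescence.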

[3] = qHTS assay for small molecule agonists of the antioxidant response element (ARE) signaling pathway - cell viability counter screen (AID 743203; calls by dose curve; note: nearly all actives have a fitted effect of over 55% in size)
In short: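 Measured in the same wells as the beta-lactamase ARE reporter, this read-out is CellTiter-Glo luminescence from HepG2 ARE-bla cells given compounds for 16 hrs.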

[4] = qHTS assay for small molecule activators of the heat shock response signaling pathway - cell viability counter screen (AID 743209); note: nearly all actives have a fitted effect of over 50% in size; note: potency is the fitted concentration of half-maximal effect
In short: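 Same-well multiplex: after 2.5 h room-temperature incubation with LiveBLAzer B/G substrate and fluorescence reading, CellTiter-Glo reagent was added to HSE-bla HeLa cells that had received compound for 5 h at 37 C; luminescence read after 30 min.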

[5] = qHTS assay for small molecule activators of the heat shock response signaling pathway (AID 743210; active = well fitted activation curve with a large enough effect in the signal ratio in the repeat runs, with a control signal flat, not every such curve was filed as active; the % refers to the signal ratio;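 note: HeLa cells with beta-lactamase reporter driven by heat shock elements; series mostly up to about 63 µM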)
In short: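 Beta-lactamase reporter read-out: FRET substrate fluorescence after 2.5 h at RT, following 5 h compound treatment at 37 C of HeLa cells carrying HSE-driven bla reporter; quantitative HTS format.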

[6] = qHTS assay to identify small molecule agonists of the peroxisome proliferator-activated receptor delta (PPARd) signaling pathway - cell viability counter screen (AID 743211); note: nearly all actives have a fitted effect of over 55% in size; note: potency is the fitted concentration of half-maximal effect
In short: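 Viability was measured as CellTiter-Glo luminescence (30 min, room temperature) in the same wells as the beta-lactamase readout. GeneBLAzer PPARd UAS-bla HEK293H cells received compound after 5 h plating and were incubated 17 h at 37 C.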

[7] = biological target: Peroxisome proliferator-activated receptor delta (Homo sapiens) (UniProt Q03181); test: qHTS assay to identify small molecule agonists of the peroxisome proliferator-activated receptor delta (PPARd) signaling pathway (AID 743212; calls by dose curve)
Sequence of Peroxisome proliferator-activated receptor delta (Homo sapiens) (Q03181 whole entry, looked up): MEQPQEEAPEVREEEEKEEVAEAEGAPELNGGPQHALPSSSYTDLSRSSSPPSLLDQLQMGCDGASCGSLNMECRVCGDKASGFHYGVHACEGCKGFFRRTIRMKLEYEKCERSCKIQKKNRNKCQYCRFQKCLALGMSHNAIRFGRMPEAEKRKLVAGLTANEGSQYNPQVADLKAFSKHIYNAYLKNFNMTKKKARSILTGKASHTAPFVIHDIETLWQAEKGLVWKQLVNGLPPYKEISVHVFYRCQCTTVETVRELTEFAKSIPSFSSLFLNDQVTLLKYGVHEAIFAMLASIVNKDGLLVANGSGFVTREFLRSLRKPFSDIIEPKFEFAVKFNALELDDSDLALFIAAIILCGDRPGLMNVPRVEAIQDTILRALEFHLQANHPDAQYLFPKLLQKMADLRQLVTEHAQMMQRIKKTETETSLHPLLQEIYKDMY
In short: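 Read-out: beta-lactamase FRET fluorescence after 2 h room-temperature incubation with LiveBLAzer B/G substrate. Cells were HEK293H carrying a UAS-bla reporter for PPARd, treated at 37 C with DMSO-dissolved compounds.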

[8] = qHTS assay to identify small molecule antagonists of the peroxisome proliferator-activated receptor delta (PPARd) signaling pathway - cell viability counter screen (AID 743213); note: nearly all actives have a fitted effect of over 50% in size
In short: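 Luminescence from CellTiter-Glo, added after the bla read and incubated 30 min at room temperature, gives viability of HEK293H PPARd-bla cells exposed to compounds for 17 h at 37 C with 300 nM L165041.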

[9] = biological target: Peroxisome proliferator-activated receptor delta (Homo sapiens) (UniProt Q03181); test: qHTS assay to identify small molecule antagonists of the peroxisome proliferator-activated receptor delta (PPARd) signaling pathway (AID 743215; active = well fitted inhibition curve with a large enough effect in the signal ratio in the repeat runs, not every such curve was filed as active; the % refers to the signal ratio;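 note: cells stimulated with agonist L165041 at 300 nM final during compound exposure; series mostly up to about 62 µM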)
In short: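 Fluorescence from cleaved LiveBLAzer B/G FRET substrate (2 h, room temperature) reports PPARd-driven beta-lactamase in HEK293H UAS-bla cells. Cells had been treated 17 h at 37 C with compound plus 300 nM final L165041.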

[10] = biological target: Bile acid receptor (Homo sapiens) (UniProt Q96RI1); test: qHTS assay to identify small molecule agonists of the farnesoid-X-receptor (FXR) signaling pathway (AID 743220; active = well fitted activation curve with a large enough effect in the signal ratio in the repeat runs, not every such curve was filed as active; the % refers to the signal ratio)
Sequence of Bile acid receptor (Homo sapiens) (Q96RI1 whole entry, looked up): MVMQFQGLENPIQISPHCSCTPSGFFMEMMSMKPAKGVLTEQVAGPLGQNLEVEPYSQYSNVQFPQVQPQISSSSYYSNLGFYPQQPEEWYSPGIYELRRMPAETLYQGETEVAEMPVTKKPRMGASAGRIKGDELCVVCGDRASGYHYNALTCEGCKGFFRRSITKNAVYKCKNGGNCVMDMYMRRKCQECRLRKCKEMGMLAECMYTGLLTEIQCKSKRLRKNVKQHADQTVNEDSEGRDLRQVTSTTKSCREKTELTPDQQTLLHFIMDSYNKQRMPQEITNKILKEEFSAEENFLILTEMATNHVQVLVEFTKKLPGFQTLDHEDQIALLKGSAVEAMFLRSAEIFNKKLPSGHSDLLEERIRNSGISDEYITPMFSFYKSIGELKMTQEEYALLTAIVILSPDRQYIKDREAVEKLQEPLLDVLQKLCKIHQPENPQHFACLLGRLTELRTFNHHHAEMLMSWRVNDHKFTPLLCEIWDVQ
In short: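 FXR-UAS-bla HEK 293T cells carrying a UAS-driven beta-lactamase reporter were plated for 5 h at 37C/5% CO2, then exposed to DMSO-dissolved Tox21 10K compounds for 16 h at 37C. A LiveBLAzer B/G FRET substrate was loaded for 2 h at room temperature before fluorescence reading.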

[11] = qHTS assay to identify small molecule antagonists of the farnesoid-X-receptor (FXR) signaling pathway - cell viability counter screen (AID 743221; active = well fitted cell-killing curve with a large enough effect in the repeat runs, not every such curve was filed as active; note: nearly all actives have a fitted effect of over 50% in size; note: potency is the fitted concentration of half-maximal effect)
In short: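 Cytotoxicity counter screen run in the FXR-bla reporter wells: HEK 293T cells exposed to compound with 50 uM (final) chenodeoxycholic acid for 16 h, 37 C, then viability measured by CellTiter-Glo luminescence after 30 min, room temperature.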

[12] = biological target: Vitamin D3 receptor (Homo sapiens) (UniProt P11473); test: qHTS assay to identify small molecule agonists of the vitamin D receptor (VDR) signaling pathway (AID 743222; calls by dose curve)
Sequence of Vitamin D3 receptor (Homo sapiens) (P11473 whole entry, looked up): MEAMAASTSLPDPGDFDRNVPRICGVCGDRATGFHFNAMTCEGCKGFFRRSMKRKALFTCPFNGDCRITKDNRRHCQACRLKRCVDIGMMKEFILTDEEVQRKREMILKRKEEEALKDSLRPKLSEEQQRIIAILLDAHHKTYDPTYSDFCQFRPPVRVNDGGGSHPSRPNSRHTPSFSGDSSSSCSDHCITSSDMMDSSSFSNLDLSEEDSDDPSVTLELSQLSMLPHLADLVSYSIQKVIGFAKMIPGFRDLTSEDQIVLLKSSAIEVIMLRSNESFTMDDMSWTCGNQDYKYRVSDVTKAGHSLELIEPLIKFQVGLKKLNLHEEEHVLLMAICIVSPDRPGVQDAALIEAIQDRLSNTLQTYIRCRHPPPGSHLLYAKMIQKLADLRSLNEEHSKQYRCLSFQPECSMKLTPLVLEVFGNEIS
In short: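 Following 4 h attachment at 37C, VDR-bla cells (2,000 per well) received DMSO-dissolved compounds or controls. After 16 h incubation, LiveBLAzer B/G FRET substrate was added and fluorescence read 2 h later at room temperature.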

[13] = biological target: Vitamin D3 receptor (Homo sapiens) (UniProt P11473); test: qHTS assay to identify small molecule antagonists of the vitamin D receptor (VDR) signaling pathway (AID 743223; active = well fitted inhibition curve with a large enough effect in the signal ratio in the repeat runs, not every such curve was filed as active; the % refers to the signal ratio)
In short: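 Antagonist mode: compound added to VDR-bla cells alongside agonist 1alpha,25-dihydroxyvitamin D3 (3 nM final), incubation 16 h at 37C. Read-out is LiveBLAzer FRET fluorescence, 2 h at room temperature.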

[14] = qHTS assay to identify small molecule agonists of the vitamin D receptor (VDR) signaling pathway - cell viability counter screen (AID 743224); note: nearly all actives have a fitted effect of over 50% in size; note: potency is the fitted concentration of half-maximal effect
In short: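 In parallel with the bla FRET readout, cytotoxicity toward VDR-bla cells after 16 h compound exposure was assessed by CellTiter-Glo, with luminescence recorded after a 30 min room-temperature incubation.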

[15] = biological target: Peroxisome proliferator-activated receptor gamma (Homo sapiens) (UniProt P37231); test: qHTS assay to identify small molecule agonists of the peroxisome proliferator-activated receptor gamma (PPARg) signaling pathway (AID 743094; active = well fitted activation curve with a large enough effect in the signal ratio in the repeat runs, not every such curve was filed as active; the % refers to the signal ratio)
Sequence of Peroxisome proliferator-activated receptor gamma (Homo sapiens) (P37231 whole entry, looked up): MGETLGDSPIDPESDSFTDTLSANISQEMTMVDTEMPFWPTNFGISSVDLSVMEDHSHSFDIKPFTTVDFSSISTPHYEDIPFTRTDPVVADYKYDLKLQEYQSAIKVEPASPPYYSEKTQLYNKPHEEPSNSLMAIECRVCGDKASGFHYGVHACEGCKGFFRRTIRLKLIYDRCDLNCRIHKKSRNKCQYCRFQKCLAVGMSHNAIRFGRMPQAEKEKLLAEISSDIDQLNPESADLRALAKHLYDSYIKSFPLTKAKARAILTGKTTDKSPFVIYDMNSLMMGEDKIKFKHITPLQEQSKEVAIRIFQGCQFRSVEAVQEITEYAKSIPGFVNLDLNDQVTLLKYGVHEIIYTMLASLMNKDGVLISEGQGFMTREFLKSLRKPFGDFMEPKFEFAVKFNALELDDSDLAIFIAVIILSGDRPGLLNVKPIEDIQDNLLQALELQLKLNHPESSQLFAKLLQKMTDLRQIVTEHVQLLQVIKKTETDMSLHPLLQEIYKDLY
In short: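 Cell-based bla reporter, HEK293H background, PPARg-driven UAS. Pre-incubation 5 h, 37C, 5% CO2. Compound 17 h, 37C. Substrate 1 h RT; fluorescence.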

[16] = qHTS assay for small molecule agonists of the antioxidant response element (ARE) signaling pathway (AID 743202; active = well fitted activation curve with a large enough effect in the signal ratio in the repeat runs, not every such curve was filed as active; the % refers to the signal ratio; note: potency is the fitted concentration of half-maximal effect)
In short: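 HepG2 ARE-bla reporter line, 2,000 cells/well; 5 h preincubation 37 C/5% CO2; compound (DMSO) 16 h 37 C; B/G FRET substrate 2 h RT; fluorescence intensity.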

[17] = qHTS assay to identify small molecule agonists of the farnesoid-X-receptor (FXR) signaling pathway - cell viability counter screen (AID 743218); note: nearly all actives have a fitted effect of over 45% in size; note: potency is the fitted concentration of half-maximal effect
In short: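 Readout: CellTiter-Glo luminescence, 30 min RT, multiplexed after the FXR-bla FRET reading. HEK 293T FXR-UAS-bla cells received compound 5 h post-plating and were incubated 16 h at 37 C.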

[18] = qHTS assay to identify small molecule that activate the aryl hydrocarbon receptor (AhR) signaling pathway - cell viability counter screen (AID 743086);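 note: HepG2 liver cells carrying the AhR DRE luciferase reporter; series mostly up to about 70 µM; nearly all actives have a fitted effect of over 45% in size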
In short: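 HepG2-AhR-luc (HG2L7.5c1) cells, 4000/well, treated 24 h at 37 C with compound; viability measured as CellTiter-Fluor fluorescence after 30 min in the same wells as the luciferase read.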

[19] = biological target: Bile acid receptor (Homo sapiens) (UniProt Q96RI1); test: qHTS assay to identify small molecule antagonists of the farnesoid-X-receptor (FXR) signaling pathway (AID 743217; active = well fitted inhibition curve with a large enough effect in the signal ratio in the repeat runs, not every such curve was filed as active; the % refers to the signal ratio)
In short: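 FRET fluorescence after 2 h room-temperature LiveBLAzer loading gives the readout. Prior step: FXR-bla HEK 293T cells, seeded and incubated 5 h, received test compounds plus 50 uM final CDCA for 16 h at 37 °C.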

[20] = biological target: Peroxisome proliferator-activated receptor gamma (Homo sapiens) (UniProt P37231); test: qHTS assay to identify small molecule antagonists of the peroxisome proliferator-activated receptor gamma (PPARg) signaling pathway (AID 743191; calls by dose curve; note: series mostly up to about 63 µM; nearly all actives have a fitted effect of over 30% in size)
In short: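 GeneBLAzer PPARg UAS-bla HEK293H cells, 5 h post-plating, exposed to compounds 17 h at 37C. LiveBLAzer B/G FRET substrate added for 1 h at room temperature; beta-lactamase reporter read by fluorescence intensity.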

Structure (SMILES) | Potency [1] | Potency [2] | Potency [3] | Potency [4] | Potency [5] | Potency [6] | outcome [7] | Potency [8] | Potency [9] | Potency [10] | Potency [11] | outcome [12] | outcome [13] | Potency [14] | outcome [15] | Potency [16] | Potency [17] | Potency [18] | outcome [19] | Potency [20]
Cc1ccc2nc(N)[nH]c(=O)c2c1Sc1ccncc1 | 13.3 µM (active) | inactive | inactive | inactive | inactive | inactive | inactive | inactive | inactive | inactive | inactive | inactive | inactive | inactive |  |  |  |  |  | 
Nc1ccc(N=Nc2ccc(N)cc2)cc1 | inactive |  | inactive | inactive | inactive | inactive | inactive |  | inactive |  | inactive | inactive | inactive | inactive | inactive | 2.43 µM (active) | inactive |  |  | 
COc1cc(OC)c2ccc(=O)oc2c1 | inactive | inactive | inactive | inactive | inactive | inactive | inactive |  |  |  | inactive |  |  | inactive |  |  | inactive | inactive |  | 
CO[C@@H]1[C@@H](OC)[C@H](C)[C@@](O)(CC(=O)O)O[C@H]1[C@H](C)[C@H]1O[C@@]2(CC[C@@](C)([C@H]3CC[C@@](C)([C@@H]4O[C@@H]([C@H]5O[C@](C)(O)[C@H](C)C[C@@H]5C)C[C@@H]4OC4C[C@H](OC)[C@@H](OC)[C@H](C)O4)O3)O2)C[C@H](O)[C@H]1C (some centres not stated) | inactive | 8.41 µM (active) |  | 11.9 µM (active) | inactive | 2.98 µM (active) |  |  |  | inactive | 9.44 µM (active) |  |  | 5.96 µM (active) | inactive |  | 9.44 µM (active) |  |  | 
COc1ccc(N)c([N+](=O)[O-])c1 | inactive | inactive | inactive | inactive | inactive | inactive | inactive | inactive | inactive | inactive | inactive | inactive | inactive | inactive | inactive | inactive |  |  | inactive | 
CCCCCCCCCCCC(=O)OCC(O)CO (configuration not stated) | inactive | inactive | inactive |  |  |  |  |  |  |  | inactive |  | inactive |  |  | inactive | inactive | inactive |  | 
O=C(O)/C=C/c1ccc(O)c(O)c1 | inactive | inactive | inactive | inactive | inactive | inactive |  | inactive | inactive | inactive | inactive |  | inactive |  |  |  | inactive | inactive | inactive | 
CCC(C)(C)C(=O)O |  | inactive | inactive | inactive | inactive | inactive | inactive | inactive | inactive | inactive | inactive | inactive | inactive | inactive | inactive | inactive | inactive | inactive | inactive | inactive
CC(C)C1CCC(C(=O)N[C@H](Cc2ccccc2)C(=O)O)CC1 (some centres not stated) | inactive | inactive | inactive |  | inactive | inactive |  |  |  |  |  |  | inactive | inactive |  | inactive | inactive | inactive |  | 
O=C(O)c1cccc(C[C@@H]2COc3ccc(OCc4nc5cc(F)ccc5s4)cc3[C@@H]2O)c1 | inactive |  |  | inactive | inactive |  |  | inactive |  |  | inactive | inactive | inactive | inactive |  |  | inactive | inactive |  | 
ClC1=C(Cl)C1(Cl)Cl | inactive | inactive | inactive | inactive | inactive | inactive | inactive | inactive | inactive | inactive | inactive | inactive | inactive | inactive |  |  | inactive | inactive | inactive | 
COc1cc(C(C)=O)ccc1OCCCN1CCC(c2noc3cc(F)ccc23)CC1 | inactive | inactive | inactive | inactive | inactive | inactive | inactive |  |  |  | inactive |  | inactive | inactive |  |  | inactive |  |  | 
O=C1c2ccccc2C(=O)c2c(O)ccc(O)c21 | 7.7 µM (active) |  |  | inactive | inactive |  |  |  |  |  | inactive |  | inactive |  |  | 2.73 µM (active) | inactive |  |  | inactive
CCCCCCCCCCCSCC(=O)O | inactive | inactive | inactive |  |  | 15.5 µM (active) |  |  |  |  | inactive |  |  | inactive |  |  |  | inactive |  | 
Cc1ccc2c(c1[N+](=O)[O-])C(=O)c1ccccc1C2=O | 30 µM (active) | inactive |  | inactive | inactive | inactive | inactive | inactive | inactive | inactive | inactive | inactive |  | inactive |  | 6.73 µM (active) | inactive | inactive |  | 
CCCCC(CC)COS(=O)(=O)O (configuration not stated) | inactive | inactive | inactive | inactive | inactive |  | inactive | inactive | inactive |  | inactive | inactive |  | inactive |  |  | inactive | inactive | inactive | 
CC(C)(C)S | inactive | inactive | inactive |  |  | inactive | inactive | inactive | inactive | inactive | inactive |  |  | inactive |  | inactive | inactive | inactive | inactive | 
CCCCCCCCCCCCCC(=O)OCC(O)CO (configuration not stated) | inactive | inactive |  | inactive | inactive |  | inactive |  | inactive |  |  | inactive |  | inactive |  | inactive | inactive | inactive | inactive | 
CCN(CC)CCOc1ccccc1C(=O)CCc1ccccc1 | inactive | inactive | inactive | inactive | inactive |  |  |  | inactive | inactive |  | inactive | inactive | inactive |  |  | 11.9 µM (active) | inactive | inactive | 
Nc1ccn([C@H]2CS[C@@H](CO)O2)c(=O)n1 | inactive |  | inactive | inactive | inactive | inactive |  | inactive |  |  | inactive |  |  |  |  |  | inactive | inactive |  | 
